Records with an inconclusive call do not appear. Entries that show only a call come without a potency. Some compounds were tested as several samples or in several runs, with calls that do not always agree. Calls of active or inactive are those of the source. The call rests on the fitted dose curve; in most records, active means well fitted inhibition curve with a large enough effect in the repeat runs; inconclusive means weak or mixed curves; inactive means no such curve, though single readings can be large or run the other way.
molecular target: Cytochrome P450 2D6 (Homo sapiens) (UniProt P10635); experiment: Cytochrome P450 Family 2 Subfamily D Member 6 (CYP2D6) small molecule antagonists: luciferase reporter qHTS assay (AID 1671196); conditions: P450-Glo CYP2D6 enzyme assay, luciferin luminescence, 1 h; series mostly up to 115 µM; further: nearly all actives have a fitted effect of over 50% in size
Sequence (P10635 whole entry, looked up): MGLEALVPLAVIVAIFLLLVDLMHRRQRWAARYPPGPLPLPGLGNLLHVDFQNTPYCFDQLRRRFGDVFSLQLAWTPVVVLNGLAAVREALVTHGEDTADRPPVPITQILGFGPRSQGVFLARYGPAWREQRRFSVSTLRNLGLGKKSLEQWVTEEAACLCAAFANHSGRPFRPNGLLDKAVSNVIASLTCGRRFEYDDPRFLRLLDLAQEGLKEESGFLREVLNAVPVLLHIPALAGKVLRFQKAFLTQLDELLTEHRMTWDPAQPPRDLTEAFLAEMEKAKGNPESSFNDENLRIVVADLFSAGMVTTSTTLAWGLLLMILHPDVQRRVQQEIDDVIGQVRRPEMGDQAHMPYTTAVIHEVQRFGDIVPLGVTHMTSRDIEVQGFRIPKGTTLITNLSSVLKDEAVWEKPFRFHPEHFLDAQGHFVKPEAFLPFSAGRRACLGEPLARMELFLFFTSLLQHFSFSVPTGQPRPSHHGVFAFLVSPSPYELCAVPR
Text: U.S. Tox21 Program National Center for Advancing Translational Sciences [NCATS] U.S. Environmental Protection Agency [EPA] National Institutes of Environmental Health Sciences [NIEHS] National Toxicology Program [NTP] U.S. Food and Drug Administration [FDA] Tox21 Assay Overview: Cytochrome P450 (CYP) enzymes are membrane-bound hemeproteins that play a key role in metabolism of drugs and xenobiotics. Evaluation of the effect of chemicals on CYP isozymes is useful to minimize the adverse drug reactions and toxicities in drug development process. Tox21 chemicals were tested for their effect on CYP enzyme activities by using P450-Glo (TM) screening systems (Promega Corporation, Madison, WI). These systems provide a luminescent method containing proluciferin substrates and are converted to luciferin products by CYP isozymes. The luciferin products formed are detected with a luciferin detection reagent, and the amount of light produced is proportional to CYP activity. P450-Glo (TM) CYP2D6 screening system (Catalog. No. V9890) was used to detect the compounds that interfere in CYP2D6 activity.
Tox21 Assay Protocol Summary: Two ul of enzyme-substrate mix was dispensed into medium binding white/solid 1536-well plates (Greiner Bio-One North America Inc., Monroe, NC) using a BioRaptr Flying Reagent Dispenser (FRD, Beckman Coulter, Brea, CA). […] The assay plates were incubated at room temperature for 10 min. Then 2 ul of NADPH regeneration solution was added to each well of the assay plates using an FRD and incubated at room temperature for 1 h. The reaction was stopped by adding 4 ul of detection reagent using an FRD and after 20 min incubation at room temperature the luminescence signal was measured using a ViewLux plate reader (Perkin Elmer, Shelton, CT). Data were expressed as relative luminescence units.
Potency means the concentration at half of the fitted maximal effect.

SMILES	Potency
NC1(c2ccccc2)CCCCC1	31.4 µM (active)
CC(C)NCC(O)c1ccc([N+](=O)[O-])cc1 (stereo not given)	27.5 µM (active)
ClCC1CO1 (stereo not given)	inactive
CC#Cc1cc(C)nc(Nc2ccccc2)n1	inactive
CC(C)[N+](C)(CCC(C(N)=O)(c1ccccc1)c1ccccc1)C(C)C	0.776 µM (active)
O=c1[nH]c2ccccc2n1C1CCNCC1	30.9 µM (active)
CC(C)(C)c1cc(O)ccc1O	63.3 µM (active) and inactive
C[N+]1(C)CCCCC1	inactive
CCCOC(=O)Cc1ccc(OCC(=O)N(CC)CC)c(OC)c1	inactive
C/C(=N\NC(=O)Nc1cc(F)cc(F)c1)c1ncccc1C(=O)O	inactive
CCOC(=O)COc1ccc(Cl)cc1Cl	inactive
CCN(CCO)CCn1c(Cc2ccccc2)nc2c1c(=O)n(C)c(=O)n2C	inactive
C=CC1(C)OC(=O)N(c2cc(Cl)cc(Cl)c2)C1=O (stereo not given)	inactive
COC(=O)c1ccc(CBr)cc1	64 µM (active)
N[C@@H]1C[C@H]1c1ccccc1	27.5 µM (active)
CCCCS(=O)(=O)Cl	inactive
NNCc1ccccc1	11.5 µM (active)
O=S1(=O)OCCO1	inactive
CCC1(c2cccc(O)c2)CCCCN(C)C1 (stereo not given)	15.5 µM (active)
CCOC(=O)C(SP(=S)(OC)OC)c1ccccc1 (stereo not given)	44.8 µM (active)

SMILES	Potency
Nc1c(Cl)c(F)nc(OCC(=O)O)c1Cl	inactive
CCCOC(=O)c1cncn1C(C)c1ccccc1 (stereo not given)	inactive
CCN[C@@H](C)Cc1cccc(C(F)(F)F)c1	2.45 µM (active)
C=CCc1cc(OC)c2c(c1)OCO2	23.5 µM (active)
CCN1CCCC1CNC(=O)C(O)(c1ccccc1)c1ccccc1 (stereo not given)	4.9 µM (active)
ClCOCCl	inactive
CC(C)N(Cc1ccccc1)C(=O)C(C)(C)C	inactive
CC(C)(C)C(=O)Cl	inactive
C=C1CC[C@@]2(O)[C@H]3Cc4ccc(O)c5c4[C@@]2(CCN3CC2CC2)[C@H]1O5	2.19 µM (active)
Cc1ccc(S(=O)(=O)N[C@@H](CCCCN)C(=O)CCl)cc1	17.4 µM (active)
O=P(O)(O)CN(CP(=O)(O)O)CP(=O)(O)O	inactive
CC(C)C(C)(N)C#N (stereo not given)	inactive
CCCCCCCCSC(=O)Oc1cc(Cl)nnc1-c1ccccc1	inactive
CCCC[N+](=O)[O-]	inactive
CC[C@H](O)C(C[C@H](C)N(C)C)(c1ccccc1)c1ccccc1	1.44 µM (active)
CCNc1nc(Cl)nc(NC(C)(C)C)n1	inactive
C#CC(C)(C)O	inactive
COC[C@@H](NC(C)=O)C(=O)NCc1ccccc1	inactive
CN1COCN(Cc2cnc(Cl)s2)/C1=N\[N+](=O)[O-]	inactive
C=CC=O	inactive

Source: PubChem BioAssay (Tox21)
